In PubChem BioAssay:
Records with an inconclusive call do not appear. Activity calls are given as the source filed them.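 How the source made its calls, unless noted: active means viability at or below 27.92% in each of two runs, the all-compound median minus 4 SD; inconclusive means no clear call, values can overlap the other calls; inactive means the rest.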

Legend:
[1] = Her2 expression decrease, cell viability multiplex – SKBR3 breast tumor cells, AlphaScreen, ATP viability, primary screen (AID 461;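 active means Her2 level under about 52% in both replicate screens, with viability over 70% of control, limit read from the data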;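 on Her2 level: lower value means less Her2 protein in the cells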;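 on viability: percent of carrier control wells set as 100% viability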); settings: SKBR3 Her2 protein level, 18-24 h, measured here: SKBR3 viability, ATP luminescence, at 10 µM
[2] = target: Receptor tyrosine-protein kinase erbB-2 (Homo sapiens) (UniProt P04626); test: as above; settings: 18-24 h, at 10 µM, stronger effect = lower value
[3] = reduced viability of SK-BR-3 breast cancer cells – cell-based, 24 h, human, pilot screen (AID 572;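 active means viability at or below 10% of carrier control in both of two separate runs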;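 further: compound exposure lasted between 18 and 24 h rather than exactly 24 h; 100% = carrier-treated control wells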); settings: SK-BR-3 viability, CellTiter-Glo luminescence, at 10 µM, stronger effect = lower value
[4] = HUVEC growth inhibition – cell-based, human, primary screen (AID 575;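 active means viability at or below 30% in both replicate assays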;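 further: 100% = median of untreated cell wells with 0.1% DMSO on each plate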); settings: HUVEC proliferation, CellTiter-Glo luminescence, 72 h; at 10 µM; stronger effect = lower value
[5] = H69AR cell proliferation blockers – human, duplicate replicates, primary screen (AID 580;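 active means viability at or under a set limit in both replicates, limit being median viability minus 3 SD, cut at about 48% in these data, passing the limit was not always enough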;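 further: 100% = mean luminescence of untreated wells and 0% = no signal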); settings: H69AR lung tumor cells viability, ATP luminescence, 72 h; at 10 µM; stronger effect = lower value
[6] = MRP1 drug-resistance reversers in H69AR cells – cell-based, doxorubicin co-treatment, pilot screen (AID 601;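 active means viability loss from added drug above about 55%, and viability with drug at most 40%, in both replicates, limit read from the data, passing the limit was not always enough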); settings: CellTiter-Glo, 72 h, at 10 µM; for differential viability (reversal): stronger effect = higher value
[7] = yeast transport mutant growth inhibition pilot in 384-well plates, post-Golgi transport modulator project (AID 636; in the data active means inhibition above about 31%); settings: absorbance 615 nm, about 18 h, stronger effect = higher value
[8] = growth suppression of yeast trafficking mutant, preliminary HTS, modulators of trafficking downstream of Golgi apparatus project, 1536-format plate, OD 615 nm (AID 637; in the data active means inhibition above about 30%); settings: yeast transport mutant growth, absorbance 615 nm, 18 h; stronger effect = higher value
[9] = S. cerevisiae growth inhibition in permissive medium (OD615), pilot counter-assay for S. cerevisiae lifespan shortening project, permissive growth control (AID 705;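 active means growth inhibition above 25% in both replicates, a cutoff set 3 SD above the mean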); settings: OD615, 24 h, at 10 µM, stronger effect = higher value
[10] = S. cerevisiae growth inhibition in restrictive medium, OD615, pilot screen, restrictive growth control, yeast lifespan reduction project (AID 706;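 active means growth inhibition above a set limit, 3 SD over mean compound inhibition, in both replicates, cut at about 43% in these data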;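 further: modified DeaD lifespan yeast strain shifted to restrictive glucose medium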); settings: OD615, 48 h, at 10 µM, stronger effect = higher value
[11] = doxorubicin toxicity protection in MRP-1 cells – H69AR cells, CellTiter-Glo, duplicate, MRP-1 activator project, pilot screen (AID 807;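 active means viability increase at or above a cutoff of the median across tested compounds plus 3 SD, cut at about 8.5% in these data, passing the limit was not always enough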;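 further: compound pretreatment 18-22 h then 72 h combined with doxorubicin; 0% = doxorubicin alone and 100% = vehicle without doxorubicin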); settings: H69AR viability with doxorubicin, CellTiter-Glo luminescence; at 10 µM; stronger effect = higher value
[12] = viability of HCT116 without oncogenic beta-catenin – human colon tumor cells, pilot screen (AID 823;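 active means cell viability at or below a set limit in both duplicate runs, the limit being the all-compound median minus 4 SD, cut at about 23% in these data, passing the limit was not always enough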;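 further: 0% = wells killed by 20 µM Hyamine and 100% = untreated DMSO cell wells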); settings: HCT116 beta-catenin knockout viability, CellTiter-Glo, 60 h; at 10 µM; stronger effect = lower value
[13] = viability of PTEN-null HCT116 cells – cell-based, HCT116 clonal line, CellTiter-Glo, pilot screen (AID 824); settings: HCT116 PTEN-deleted viability, 60 h, at 10 µM, stronger effect = lower value;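 further: 0% = 20 µM Hyamine control and 100% = vehicle cell control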
[14] = RAM pathway blockade in budding yeast – dse1pr::URA3 reporter, 5-FOA selection, pilot screen (AID 869;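 active means inhibition over a set limit, the all-compound mean plus 3 SD, in both replicate runs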;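 further: 0% = DMSO wells with no growth and 100% = 10 µM 1-NA-PP1 with full growth; RAM network block rescues cells from 5-FOA so hits raise OD615 growth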); settings: S. cerevisiae dse1pr::URA3 5-FOA growth, OD615, 2 d; at 10 µM; stronger effect = higher value; strain carries analog-sensitive mutant Cbk1 kinase
[15] = RAM signaling pathway blockade in yeast – S. cerevisiae, Pdr1DBD-CYC8 efflux-inhibited sensitized strain, primary screen (AID 1298;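 active means RAM network inhibition above 8.4% in each of two replicates, 3 SD over the compound average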;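 further: 0% = DMSO untreated cells without growth and 100% = 10 µM 1-NA-PP1 full growth; higher means more yeast growth rescued from 5-FOA killing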); settings: S. cerevisiae cbk1-as DSE1-URA3 strain, 5-FOA growth OD615, 2 d; at 50 µM; stronger effect = higher value
[16] = H69AR cells + 2 uM doxorubicin, measured here: viability with 2 uM doxorubicin, stronger effect = lower value
[17] = H69AR cells, compound alone cytotoxicity

Chain of Receptor tyrosine-protein kinase erbB-2 (Homo sapiens) (P04626 whole entry, looked up): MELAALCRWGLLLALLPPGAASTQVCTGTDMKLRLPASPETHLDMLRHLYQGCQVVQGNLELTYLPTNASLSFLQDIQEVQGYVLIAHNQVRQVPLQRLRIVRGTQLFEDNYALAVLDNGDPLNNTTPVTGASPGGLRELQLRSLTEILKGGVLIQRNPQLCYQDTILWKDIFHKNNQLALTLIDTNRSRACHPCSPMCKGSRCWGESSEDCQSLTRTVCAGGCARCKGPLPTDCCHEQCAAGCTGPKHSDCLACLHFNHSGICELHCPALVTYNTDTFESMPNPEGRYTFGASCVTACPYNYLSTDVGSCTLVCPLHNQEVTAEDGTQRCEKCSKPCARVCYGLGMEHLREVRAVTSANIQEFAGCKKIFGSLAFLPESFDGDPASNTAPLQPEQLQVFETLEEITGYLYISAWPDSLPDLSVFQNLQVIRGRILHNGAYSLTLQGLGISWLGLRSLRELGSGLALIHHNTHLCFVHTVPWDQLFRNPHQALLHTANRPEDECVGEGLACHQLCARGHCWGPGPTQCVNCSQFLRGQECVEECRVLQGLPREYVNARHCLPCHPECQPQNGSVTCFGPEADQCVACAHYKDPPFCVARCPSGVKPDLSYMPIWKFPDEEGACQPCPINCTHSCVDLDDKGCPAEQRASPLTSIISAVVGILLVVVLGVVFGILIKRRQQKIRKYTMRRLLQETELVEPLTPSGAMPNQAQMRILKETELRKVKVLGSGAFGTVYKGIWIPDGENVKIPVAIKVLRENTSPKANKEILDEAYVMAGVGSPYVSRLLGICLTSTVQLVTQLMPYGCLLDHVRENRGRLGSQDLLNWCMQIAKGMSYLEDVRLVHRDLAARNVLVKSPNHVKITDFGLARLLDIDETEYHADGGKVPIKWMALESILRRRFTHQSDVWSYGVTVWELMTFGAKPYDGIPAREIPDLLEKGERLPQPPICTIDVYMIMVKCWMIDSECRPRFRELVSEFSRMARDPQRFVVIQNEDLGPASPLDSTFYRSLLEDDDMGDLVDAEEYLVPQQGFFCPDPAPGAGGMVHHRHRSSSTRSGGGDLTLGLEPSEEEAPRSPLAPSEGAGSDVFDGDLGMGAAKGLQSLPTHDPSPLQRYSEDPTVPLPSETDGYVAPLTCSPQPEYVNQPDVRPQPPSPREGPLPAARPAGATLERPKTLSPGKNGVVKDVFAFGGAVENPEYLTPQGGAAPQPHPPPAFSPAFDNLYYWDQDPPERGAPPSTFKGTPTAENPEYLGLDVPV

O=C(NCCN1C(=O)C2C3C=CC(C3)C2C1=O)N1CCCCC1 (stereo not drawn)
122%: viability [1]
inactive: Her2 level [2] 112% | viability [3] 122% | viability [4] 100% | viability [5] 103% | differential viability (reversal) ([6]; H69AR cells + 2 uM doxorubicin) 6.97% | inhibition [7] 4.93% | inhibition [8] -4.83% | growth inhibition [9] -11.7% | growth inhibition [10] 0.245% | viability increase [11] -0.67% | viability [12] 102% | viability [13] 95.1% | inhibition [14] 2.13% | RAM network inhibition [15] 3.08%
103%: viability [6, 17]
96.5%: viability [6, 16]

Cc1ccccc1CSc1nnc(C)c(=O)[nH]1
92.5%: viability [6, 16]
97.2%: viability [6, 17]
inactive: Her2 level [2] 106% | viability [3] 90% | viability [4] 104% | viability [5] 97.2% | differential viability (reversal) ([6]; H69AR cells + 2 uM doxorubicin) 4.72% | inhibition [7] -3.2% | inhibition [8] -0.17% | growth inhibition [9] -7.61% | growth inhibition [10] -2.98% | viability increase [11] -1.7% | viability [12] 98.8% | viability [13] 99% | inhibition [14] 0.815% | RAM network inhibition [15] 1.17%
90%: viability [1]

CC(=O)c1ccc(OCC(O)CN2CCN(CCO)CC2)cc1 (stereo not drawn)
100%: viability [6, 16]
116%: viability [1]
96.3%: viability [6, 17]
inactive: Her2 level [2] 112% | viability [3] 116% | viability [4] 99.2% | viability [5] 96.3% | differential viability (reversal) ([6]; H69AR cells + 2 uM doxorubicin) -3.92% | inhibition [7] -5.73% | inhibition [8] 2.33% | growth inhibition [9] -1.98% | growth inhibition [10] 4.8% | viability increase [11] 1.18% | viability [12] 99% | viability [13] 101% | inhibition [14] 1.13% | RAM network inhibition [15] 1.57%

COc1cc(C(=O)N2c3ccccc3CC2C)cc(OC)c1OC (stereo not drawn)
81.8%: viability [6, 17]
102%: viability [1]
inactive: Her2 level [2] 81.5% | viability [3] 102% | viability [4] 88.8% | viability [5] 81.8% | differential viability (reversal) ([6]; H69AR cells + 2 uM doxorubicin) -9.55% | inhibition [7] -4.59% | inhibition [8] -3.33% | growth inhibition [9] -3.11% | growth inhibition [10] -16.6% | viability increase [11] -4.64% | viability [12] 87.4% | viability [13] 83.8% | inhibition [14] 0.67% | RAM network inhibition [15] 6.34%
91.3%: viability [6, 16]

COc1ccc(-c2nc(CCNC(=O)c3ccco3)cs2)cc1OC
77.4%: viability [6, 16]
inactive: Her2 level [2] 102% | viability [3] 96.5% | viability [4] 89.2% | viability [5] 77.9% | differential viability (reversal) ([6]; H69AR cells + 2 uM doxorubicin) 0.52% | inhibition [7] -4.67% | inhibition [8] -2.95% | growth inhibition [9] -4.64% | growth inhibition [10] -8.75% | viability increase [11] -3.3% | viability [12] 95.3% | viability [13] 87.7% | inhibition [14] 0.415% | RAM network inhibition [15] -1.56%
77.9%: viability [6, 17]
96.5%: viability [1]

CC(C)c1nnc(NC(=O)Cc2cccs2)s1
106%: viability [1]
90.6%: viability [6, 16]
inactive: Her2 level [2] 92% | viability [3] 106% | viability [4] 106% | viability [5] 96.7% | differential viability (reversal) ([6]; H69AR cells + 2 uM doxorubicin) 6.08% | inhibition [7] -2.53% | inhibition [8] 1.48% | growth inhibition [9] -2.5% | growth inhibition [10] -0.8% | viability increase [11] -0.07% | viability [12] 99.5% | viability [13] 94.8% | inhibition [14] 2.64% | RAM network inhibition [15] 0.83%
96.7%: viability [6, 17]

CC(C)C(C(=O)Nc1ccc2c(c1)OCCO2)N1C(=O)c2ccccc2C1=O (stereo not drawn)
91%: viability [1]
94.8%: viability [6, 16]
104%: viability [6, 17]
inactive: Her2 level [2] 102% | viability [3] 91% | viability [4] 99.8% | viability [5] 104% | differential viability (reversal) ([6]; H69AR cells + 2 uM doxorubicin) 8.75% | inhibition [7] 0.77% | inhibition [8] -10.7% | growth inhibition [9] -11.7% | growth inhibition [10] -13.3% | viability increase [11] -0.14% | viability [12] 99.1% | viability [13] 97.7% | inhibition [14] 1.34% | RAM network inhibition [15] 2.58%

CC(=O)Nc1cccc(NC(=O)CSc2nn3c(=O)c(C)nnc3s2)c1
100%: viability [1]
90.8%: viability [6, 17]
inactive: Her2 level [2] 91% | viability [3] 100% | viability [4] 76.8% | viability [5] 90.8% | differential viability (reversal) ([6]; H69AR cells + 2 uM doxorubicin) 15.5% | inhibition [7] -5.73% | inhibition [8] -4.33% | growth inhibition [9] -3.39% | growth inhibition [10] -16% | viability increase [11] 0.35% | viability [12] 110% | viability [13] 103% | inhibition [14] 1.29% | RAM network inhibition [15] 4.27%
75.3%: viability [6, 16]

CC(C)c1nnc(NC(=O)C2CCCCC2)s1
93.8%: viability [6, 16]
98.5%: viability [1]
inactive: Her2 level [2] 97% | viability [3] 98.5% | viability [4] 96.5% | viability [5] 99.5% | differential viability (reversal) ([6]; H69AR cells + 2 uM doxorubicin) 5.75% | inhibition [7] -4.13% | inhibition [8] 0.83% | growth inhibition [9] -3.55% | growth inhibition [10] 0.755% | viability increase [11] -0.65% | viability [12] 99.7% | viability [13] 97.1% | inhibition [14] -0.59% | RAM network inhibition [15] -2.03%
99.5%: viability [6, 17]
